High-throughput results from PubChem BioAssay.
Rows were chosen to be rich in hits. Some 7.6% of all compounds tested hit in one or more screens of this group.
RORgamma inh – blocks mouse ROR gamma transcriptional activity. P51450. Drosophila S2 Gal4-RORgamma UAS-luciferase reporter, 20 h. Potency, µM (highest dose often 53.6 µM), inactives show top-dose activity change, negative = inhibition, hits mostly inhibitors. 310,000 compounds, 5.4% hits; also: potency is read from the fitted curve at half-maximal effect; % is scaled to controls: 0 for no effect and ±100 for the full control effect; nearly all actives have a fitted effect of over 60% in size
Target sequence (P51450 whole entry, looked up, the tested form may be a part): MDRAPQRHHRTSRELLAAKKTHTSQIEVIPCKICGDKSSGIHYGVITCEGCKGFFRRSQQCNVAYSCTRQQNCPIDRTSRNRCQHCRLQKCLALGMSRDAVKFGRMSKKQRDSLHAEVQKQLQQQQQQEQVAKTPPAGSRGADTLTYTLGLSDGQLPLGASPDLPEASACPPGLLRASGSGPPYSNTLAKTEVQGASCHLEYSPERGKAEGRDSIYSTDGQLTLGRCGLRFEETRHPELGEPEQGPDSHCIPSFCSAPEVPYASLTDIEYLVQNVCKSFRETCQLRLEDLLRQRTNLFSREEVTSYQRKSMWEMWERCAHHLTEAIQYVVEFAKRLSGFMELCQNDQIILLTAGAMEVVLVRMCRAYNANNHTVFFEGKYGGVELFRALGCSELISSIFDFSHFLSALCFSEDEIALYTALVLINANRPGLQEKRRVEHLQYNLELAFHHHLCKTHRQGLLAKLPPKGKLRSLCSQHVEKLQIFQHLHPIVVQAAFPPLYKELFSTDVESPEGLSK
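Luminescence from a UAS-regulated Photinus luciferase reporter in stably transfected Drosophila Schneider cells is measured; decreased signal marks ROR gamma inhibition. Fusion expression is induced by 700 uM copper sulfate for 20 hr.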
Giardia killer – Giardia lamblia killing. Giardia lamblia trophozoite viability. activity change, % at 7.66 µM, hits read low. 340,000 compounds, 0.15% hits; in the data active = activity change below about -80%; inconclusive = between about -30% and that limit;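 also: parasites exposed to compound for two days anaerobically before the ATP read; % is scaled to controls: 0 for no effect and ±100 for the full control effect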
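Media and compound were dispensed first, then trophozoites at 100 cells/well; plates sat 48 hrs at 37 deg C without oxygen before ATP luminescence reagent was added and read after 15-30 min at room temperature.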
BRCA1 expr up – activators of BRCA1 expression; Potency, µM (doses to about 46.1 µM), without a hit: at the top dose activation, actives largely listed as activators; 380,000 compounds, 1.1% hits; MCF7-BRCA1-FFLuc reporter, luminescence, 48 h; response scale: scaled: vehicle 0%, 10 µM genistein 100%; AID 624202; also: potency is read from the fitted curve at half-maximal effect; nearly all actives have a fitted effect of over 80% in size
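MCF7-BRCA1-FFLuc cells, 2000/well in phenol-red-free MEM, attached 2 h then treated 48 h at 37 C. Luciferase luminescence read 15 min after reagent; normalized to genistein maximum activation (10microM) and DMSO, concentration-response fitted.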
VP16 counter – Gal4-VP16 reporter inhibition counter-screen; Drosophila S2 Gal4-VP16 UAS-luciferase, luminescence, 20 h; Potency, µM (titrated, usually from 53.6 µM), for the others: top-dose activity, negative = inhibition, hits mostly inhibitors; 310,000 compounds, 3.5% hits; AID 2546;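 also: Gal4-VP16 expression switched on by copper sulfate through the metallothionein promoter; potency is read from the fitted curve at half-maximal effect; % is scaled to controls: 0 for no effect and ±100 for the full control effect; nearly all actives have a fitted effect of over 50% in size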
p53 reactivation – re-activators of mutant p53. H1299 p53-A138V BP100-luciferase reporter, luminescence, 24 h. 320,000 compounds, 0.063% hits. AID 504706. Potency, µM (titrated, usually from 92.2 µM), for the others: top-dose activity change, positive = activation, actives largely listed as activators; also: potency is read from the fitted curve at half-maximal effect; % of control where 0% means no effect; nearly all actives have a fitted effect of over 45% in size
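H1299 (p53-null), stable ts p53-A138V + BP100-Luc; 1000 cells/well, Opti-MEM/10% FBS; cpd 4 pt, 1:5; 24 h, 37 deg C, 5% CO2; detection reagent 10 min RT; luminescence.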
ELG1 DNA repair – ELG1-dependent DNA repair inhibition | HEK293T ELG1-luciferase reporter, luminescence, 16 h; DNA damage induced by 5-fluorouridine | Potency, µM (doses to about 46.1 µM), without a hit: top-dose activity change, negative = inhibition, actives largely listed as inhibitors | 330,000 compounds, 2.3% hits; also: potency is read from the fitted curve at half-maximal effect; % is scaled to controls: 0 for no effect and ±100 for the full control effect; nearly all actives have a fitted effect of over 55% in size
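Overnight (16 hr) co-exposure of 2,000 cells/well to 5-fluorouridine and compound at 37 °C preceded detection. Luciferase was quantified via ONE-Glo luminescence; loss of signal denotes inhibition.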
* = called active by the depositor; u = inconclusive; x = no result given. Unless noted, calls follow the shape of the dose curve; as a rule, active = well fitted curve in the direction sought with a large enough effect; inconclusive = small, poorly fitted or top-dose-only effect, or another doubt; inactive = no such curve, though single readings can be large; an effect the other way counts as inactive or inconclusive.

SMILES	RORgamma inh	Giardia killer	BRCA1 expr up	VP16 counter	p53 reactivation	ELG1 DNA repair
O=C(/C=C/c1ccc2c(c1)OCO2)Nc1nc(-c2ccccc2)cs1	28%	-9	-32%	-2%	8%	18µM*
Cn1c(N)c(C(=O)COC(=O)C2=NNC(=O)CC2)c(=O)n(C)c1=O	-1%	14	-32%	2%	-4%	6%
CNC(=S)Nc1ccc(OC(F)(F)F)cc1	7.1µM*	37	-6%	10µM*	-4%	7%
COc1ccccc1-c1nnc(SC/C(O)=C(\C#N)c2nc3ccccc3[nH]2)n1C1CCCCC1	7.1µM*	16	-35%	11µM*	6%	u
CCOC(=O)NCc1ccc2[nH]c(C)cc2c1	-16%	6	13%	-1%	14%	u
O=C(NCc1ccc2c(c1)OCO2)C(=S)N1CCOCC1	4%	10	-23%	26%	1%	2%
CCOC(=O)c1c(-c2ccc(C)o2)csc1NC(=O)CN(C)CC(=O)Nc1ccc(C)cc1	13µM*	7	-27%	u	1%	15µM*
N#C/C(=C(/O)CSc1n[nH]c(N)n1)c1nc2ccccc2[nH]1	-34%	-4	-13%	-3%	5%	7%
Cc1nn(C)c(C(=O)NC2C3CC4CC(C3)CC2C4)c1Cl (configuration not stated)	7%	-7	-27%	5%	-2%	2%
COc1cccc(NC(=S)N2CCC(Cc3ccccc3)CC2)c1	7.1µM*	-2	-9%	18µM*	18%	u
COCCCN=Cc1c(C)[nH]n(-c2ccc(Br)c(C)c2)c1=O	7.1µM*	-1	u	6.3µM*	u	u
O=C(O)c1cccc(NC(=O)c2ccccc2)c1	x	-23	14%	x	x	x
CC(=O)Nc1cccc(Oc2nc(-c3ccccn3)nc3ccccc23)c1	5.6µM*	0	0%	u	4%	0%
[O-]/C(=C(\C(=S)Nc1ccccc1F)[n+]1ccccc1)c1ccc(OC(F)F)cc1	0%	1	-21%	-1%	2%	0%
Cc1nnsc1C(=O)N1CCN(c2cc(C(F)(F)F)ccn2)CC1	63%	-29	-2%	2%	-6%	9%
COc1ccc(/C=C/C(=O)Nc2ccc(OC)nc2)cc1	2%	-5	26%	0%	21%	-4%
COc1ccccc1N1CCN(C(=O)/C=C/c2ccc(C)cc2)CC1	2%	7	-4%	3%	-2%	-3%
O=C(NCc1ccccn1)c1ccc(Cn2c(=S)[nH]c3ccc(Br)cc3c2=O)cc1	-2%	1	-3%	-2%	-3%	-1%
Cc1ccnc2c([N+](=O)[O-])cccc12	x	x	10%	x	x	x
C=CC(=O)Nc1ccc(Nc2nc(NC3CCC(N(C)C)CC3)nc3c2ncn3C(C)C)cc1 (configuration not stated)	x	-17	-91%	x	9%	2.3µM*
C(=N\N1CCN(C2c3ccccc3-c3ccccc32)CC1)/c1cccnc1	-28%	-21	-22%	u	-1%	2%
COc1ccc(-n2cc(-c3ccccc3)[nH]c2=S)c(OC)c1	2.5µM*	27	-45%	7.9µM*	3%	u
O=C(NC(=S)Nc1ccccc1N1CCN(C(=O)c2ccccc2)CC1)c1ccccc1F	13µM*	-18	-62%	u	-11%	-29%
O=C(c1ccco1)n1nc(-c2ccco2)nc1SCc1ccccc1	11%	-7	u	13%	4%	u
O=C(NCCO)c1ccc2c3n(nc2c1)-c1ccc(Cl)cc1CO3	28%	12	3.2µM*	-1%	17%	u
